From PubChem BioAssay (Tox21)
Where “and” joins values, the source holds several entries; their conditions need not be identical. Equal entries are not always repeated. Records with an inconclusive call do not appear. Where a structure was tested more than once in an assay, its records may differ in their call. Calls of active or inactive are those of the source. Unless noted, calls follow the shape of the full dose curve.

How the values were obtained:
[1] = qHTS assay to identify small molecule antagonists of the sonic hedgehog signaling (Shh) pathway (AID 1259369); also: nearly all actives have a fitted effect of over 45% in size; also: potency is read from the fitted curve at half-maximal effect
Method in brief: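 Antagonist mode: compound added to 3T3 Gli1-Luc cells followed by conditioned-medium stimulation, 24 h at 37 C, 5% CO2. Inhibition taken as loss of Gli1-driven luciferase luminescence.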

[2] = molecular target: Estrogen receptor beta (Homo sapiens) (UniProt Q92731); assay: qHTS assay to identify small molecule agonists of the estrogen receptor beta (ER-beta) signaling pathway (AID 1259377; active = well fitted activation curve with a large enough effect in the signal ratio in the repeat runs, not every such curve was filed as active; the % refers to the signal ratio)
Method in brief: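 A UAS-controlled beta-lactamase reporter in ER-beta-UAS-bla HEK293T cells reports receptor activation. Compounds act for 16 hr at 37C in 2% charcoal-stripped serum, and a FRET substrate is read by fluorescence after 2 hours.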

[3] = qHTS assay to identify small molecule agonists of the androgen receptor (AR) signaling pathway in the presence of an antagonist - cell viability counter screen (AID 1259379; active = well fitted curve in the direction sought with a large enough effect in the repeat runs; an effect the other way counts as inactive or inconclusive; also: nearly all actives have a fitted effect of over 25% in size; also: potency is read from the fitted curve at half-maximal effect)
Method in brief: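 Cytotoxicity counter-screen run in the same wells as the nilutamide-challenged (3.0 µM final) AR agonist assay in MDA-kb2 cells. Compounds tested at 15 concentrations for 16 h, 37 °C without CO2; CellTiter-Fluor fluorescence read.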

[4] = qHTS assay to identify small molecule agonists of the estrogen receptor beta (ER-beta) signaling pathway - cell viability counter screen (AID 1259380; active = well fitted curve in the direction sought with a large enough effect in the repeat runs; an effect the other way counts as inactive or inconclusive; also: nearly all actives have a fitted effect of over 30% in size)
Method in brief: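 Cell viability counter screen: CellTiter-Glo luminescence (30 min, room temperature) measured in the same wells as the beta-lactamase readout, after 16 hr compound exposure at 37C of ER-beta-bla HEK293T cells in 2% charcoal-stripped FBS medium.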

[5] = qHTS assay to identify small molecule antagonists of the estrogen receptor beta (ER-beta) signaling pathway - cell viability counter screen (AID 1259382; active = well fitted curve in the direction sought with a large enough effect in the repeat runs; an effect the other way counts as inactive or inconclusive;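 also: HEK293T cells carrying ER-beta-UAS-bla reporter stimulated with estradiol; series mostly up to about 92 µM; nearly all actives have a fitted effect of over 55% in size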)
Method in brief: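 Cytotoxicity was measured in the same wells by CellTiter-Glo luminescence after 30 min at room temperature. Cells were ER-beta-bla HEK293T in charcoal-stripped serum, given compound together with 1 nM E2 and incubated 16 h at 37C.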

[6] = molecular target: Estrogen receptor (Homo sapiens) (UniProt P03372); assay: qHTS assay to identify small molecule agonists of the estrogen receptor alpha (ER-alpha) signaling pathway in the presence of an antagonist (AID 1259383); also: nearly all actives have a fitted effect of over 15% in size; also: potency is read from the fitted curve at half-maximal effect; as to activation: top concentration of the series differs between compounds
Method in brief: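 Agonist-mode confirmation run in the presence of 10.0nM (final) ICI-182,780 antagonist. The reporter was ERE-driven luciferase in VM7Luc4E2 cells, grown in charcoal-stripped serum. Cells were exposed to 15-concentration compound series for 22hr, then ONE-Glo luminescence was read.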

[7] = qHTS assay to identify small molecule agonists or antagonists of the thyroid stimulating hormone receptor (TSHR) signaling pathway - wild type cell line counter screen (AID 1259384)
Method in brief: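 Wild-type HEK293 cells were plated 18 h at 37 C/5% CO2, pin-dosed with compound plus Ro20-1724 medium, held 30 min at room temperature, then given cAMP-d2 and anti-cAMP-cryptate; fluorescence was read after 1 h. Fifteen concentrations, triplicate.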

[8] = molecular target: Thyrotropin receptor (Homo sapiens) (UniProt P16473); assay: qHTS assay to identify small molecule antagonists of the thyroid stimulating hormone receptor (TSHR) signaling pathway (AID 1259385); also: nearly all actives have a fitted effect of over 20% in size
Method in brief: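 TSHR-HEK293 cells were plated and held 18 h at 37C/5% CO2, then given compound plus Ro20-1724 and stimulated with TSH at 1.5 ng/mL final. After 30 min at room temperature, cAMP was detected with cAMP-d2/anti-cAMP-cryptate (1 h) by fluorescence.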

[9] = qHTS assay to identify small molecule agonists of the estrogen receptor alpha (ER-alpha) signaling pathway in the presence of an antagonist - cell viability counter screen (AID 1259386; active = well fitted curve in the direction sought with a large enough effect in the repeat runs; an effect the other way counts as inactive or inconclusive; also: nearly all actives have a fitted effect of over 30% in size; also: potency is read from the fitted curve at half-maximal effect)
Method in brief: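 Compounds tested at 15 concentrations for 22 h at 37C alongside 10.0nM (final) ICI-182,780 antagonist, in VM7Luc4E2 cells grown in phenol red-free, charcoal-stripped medium. Viability read by CellTiter-Fluor fluorescence after 1 h reagent incubation.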

[10] = molecular target: Progesterone receptor (Homo sapiens) (UniProt P06401); assay: qHTS assay to identify small molecule agonists of the progesterone receptor (PR) signaling pathway (AID 1346784); also: nearly all actives have a fitted effect of over 30% in size; also: potency is read from the fitted curve at half-maximal effect
Method in brief: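 Agonist mode, quantitative HTS format in a HEK 293T line expressing a UAS-controlled beta-lactamase reporter; 16 hr compound exposure at 37C in 2% charcoal-stripped FBS, then LiveBLAzer B/G FRET fluorescence.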

[11] = molecular target: Progesterone receptor (Homo sapiens) (UniProt P06401); assay: qHTS assay to identify small molecule antagonists of the progesterone receptor (PR) signaling pathway (AID 1346795; active = well fitted inhibition curve with a large enough effect in the signal ratio in the repeat runs, not every such curve was filed as active; the % refers to the signal ratio; also: potency is read from the fitted curve at half-maximal effect)
Method in brief: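 HEK293T PR-UAS-bla reporter cells in charcoal-stripped serum (2%) received compound after a 6 hr settling period, followed by R5020 agonist at 1 nM final; 16 hr incubation preceded the FRET substrate step and fluorescence measurement.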

[12] = qHTS assay to identify small molecule antagonists of the progesterone receptor (PR) signaling pathway - cell viability counter screen (AID 1346798; active = well fitted curve in the direction sought with a large enough effect in the repeat runs; an effect the other way counts as inactive or inconclusive; also: series mostly up to about 92 µM; nearly all actives have a fitted effect of over 50% in size)
Method in brief: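 Same-well multiplex: after 16 hr at 37C with compound and R5020 stimulation, HEK293T cells carrying a UAS-bla reporter received LiveBLAzer substrate (2 hr RT), then CellTiter-Glo (30 min RT) for luminescent viability.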

[13] = qHTS assay to identify small molecule agonists of the progesterone receptor (PR) signaling pathway - cell viability counter screen (AID 1346799); also: nearly all actives have a fitted effect of over 45% in size
Method in brief: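 Counter screen for cytotoxicity: compound-treated PR-UAS-bla HEK293T cells (16 hr, 37C, 5% CO2) were assayed with CellTiter-Glo, luminescence measured after 30 min at room temperature.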

[14] = qHTS assay to identify small molecule antagonists of the TGF-beta/Smad signaling pathway - cell viability counter screen (AID 1346824; active = well fitted curve in the direction sought with a large enough effect in the repeat runs; an effect the other way counts as inactive or inconclusive; also: nearly all actives have a fitted effect of over 50% in size)
Method in brief: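 SBE-bla HEK 293T cells were plated overnight at 37 C, then given compounds in DMSO plus TGF-beta1 (added as 0.25 ng/mL solution) for 5 hr. After the bla read, CellTiter-Glo was added to the same wells and luminescence read after 30 min at room temperature.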

[15] = qHTS assay to identify small molecule agonists of the TGF-beta/Smad signaling pathway - cell viability counter screen (AID 1346829; active = well fitted curve in the direction sought with a large enough effect in the repeat runs; an effect the other way counts as inactive or inconclusive; also: top concentration of the series differs between compounds; nearly all actives have a fitted effect of over 45% in size)
Method in brief: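 After overnight seating at 37 C and 5% CO2, reporter cells got compounds for 5 hr and FRET substrate for 2 hr; cell viability then came from CellTiter-Glo luminescence.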

[16] = qHTS assay to identify small molecule agonists of the TGF-beta/Smad signaling pathway (AID 1346859; active = well fitted activation curve with a large enough effect in the signal ratio in the repeat runs, not every such curve was filed as active; the % refers to the signal ratio; also: series mostly up to about 77 µM)
Method in brief: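 Smad-responsive beta-lactamase reporter cells (HEK 293T) received compounds from DMSO stocks after overnight attachment, were incubated 5 hr, then treated 2 hr with FRET substrate before dual-emission fluorescence measurement (405 nm excitation).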

[17] = molecular target: Thyrotropin-releasing hormone receptor (Homo sapiens) (UniProt P34981); assay: qHTS assay to identify small molecule antagonists of the thyrotropin-releasing hormone receptor (TRHR) signaling pathway (AID 1346877; active = well fitted inhibition curve with a large enough effect in the repeat runs, not every such curve was filed as active; also: series mostly up to about 51 µM)
Method in brief: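 Antagonist mode: after a 5 min room-temperature compound exposure, cells were stimulated with 1 nM (final) TRH. Dye-loaded TRHR-HEK293 cells were used, and calcium-dependent fluorescence was followed for 3 min, with 15-point titrations run in triplicate.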

[18] = molecular target: Thyrotropin-releasing hormone receptor (Homo sapiens) (UniProt P34981); assay: qHTS assay to identify small molecule agonists of the thyrotropin-releasing hormone receptor (TRHR) signaling pathway (AID 1346891);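 also: HEK293 cells expressing TRHR with calcium dye readout; series mostly up to about 58 µM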
Method in brief: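 Agonist-mode calcium mobilisation screen: TRHR-transfected HEK293 cells cultured overnight (18 h), dye-loaded for 2 h at 37 °C, exposed to compounds, and monitored by fluorescence for 3 min.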

[19] = molecular target: Androgen receptor (Homo sapiens) (UniProt P10275); assay: qHTS assay to identify small molecule agonists of the androgen receptor (AR) signaling pathway in the presence of an antagonist (AID 1259381); also: nearly all actives have a fitted effect of over 15% in size; also: potency is read from the fitted curve at half-maximal effect
Method in brief: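 Agonist-mode confirmation run against 3.0 uM final nilutamide: compounds titrated at 15 concentrations onto MDA-kb2 MMTV-luciferase reporter cells. Luminescence measured with ONE-Glo following 16 hr incubation, 37C, 0% CO2.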

Measured: Potency

Chain of Estrogen receptor (Homo sapiens) (P03372 whole entry, looked up): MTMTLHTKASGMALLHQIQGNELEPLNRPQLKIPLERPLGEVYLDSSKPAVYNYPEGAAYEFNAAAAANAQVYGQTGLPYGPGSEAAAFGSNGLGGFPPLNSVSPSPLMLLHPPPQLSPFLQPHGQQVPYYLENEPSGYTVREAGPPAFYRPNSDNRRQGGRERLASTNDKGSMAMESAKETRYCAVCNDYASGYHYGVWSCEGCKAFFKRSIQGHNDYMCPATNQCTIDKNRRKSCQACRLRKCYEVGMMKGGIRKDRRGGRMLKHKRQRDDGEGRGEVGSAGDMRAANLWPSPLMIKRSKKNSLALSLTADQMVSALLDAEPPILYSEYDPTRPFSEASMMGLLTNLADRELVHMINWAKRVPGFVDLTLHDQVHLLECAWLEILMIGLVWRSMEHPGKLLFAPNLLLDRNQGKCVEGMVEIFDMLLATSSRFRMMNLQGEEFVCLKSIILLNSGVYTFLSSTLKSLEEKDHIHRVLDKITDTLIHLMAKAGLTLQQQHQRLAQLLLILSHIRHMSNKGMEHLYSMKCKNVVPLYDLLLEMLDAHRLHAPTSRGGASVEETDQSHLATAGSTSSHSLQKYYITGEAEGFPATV
Chain of Androgen receptor (Homo sapiens) (P10275 whole entry, looked up): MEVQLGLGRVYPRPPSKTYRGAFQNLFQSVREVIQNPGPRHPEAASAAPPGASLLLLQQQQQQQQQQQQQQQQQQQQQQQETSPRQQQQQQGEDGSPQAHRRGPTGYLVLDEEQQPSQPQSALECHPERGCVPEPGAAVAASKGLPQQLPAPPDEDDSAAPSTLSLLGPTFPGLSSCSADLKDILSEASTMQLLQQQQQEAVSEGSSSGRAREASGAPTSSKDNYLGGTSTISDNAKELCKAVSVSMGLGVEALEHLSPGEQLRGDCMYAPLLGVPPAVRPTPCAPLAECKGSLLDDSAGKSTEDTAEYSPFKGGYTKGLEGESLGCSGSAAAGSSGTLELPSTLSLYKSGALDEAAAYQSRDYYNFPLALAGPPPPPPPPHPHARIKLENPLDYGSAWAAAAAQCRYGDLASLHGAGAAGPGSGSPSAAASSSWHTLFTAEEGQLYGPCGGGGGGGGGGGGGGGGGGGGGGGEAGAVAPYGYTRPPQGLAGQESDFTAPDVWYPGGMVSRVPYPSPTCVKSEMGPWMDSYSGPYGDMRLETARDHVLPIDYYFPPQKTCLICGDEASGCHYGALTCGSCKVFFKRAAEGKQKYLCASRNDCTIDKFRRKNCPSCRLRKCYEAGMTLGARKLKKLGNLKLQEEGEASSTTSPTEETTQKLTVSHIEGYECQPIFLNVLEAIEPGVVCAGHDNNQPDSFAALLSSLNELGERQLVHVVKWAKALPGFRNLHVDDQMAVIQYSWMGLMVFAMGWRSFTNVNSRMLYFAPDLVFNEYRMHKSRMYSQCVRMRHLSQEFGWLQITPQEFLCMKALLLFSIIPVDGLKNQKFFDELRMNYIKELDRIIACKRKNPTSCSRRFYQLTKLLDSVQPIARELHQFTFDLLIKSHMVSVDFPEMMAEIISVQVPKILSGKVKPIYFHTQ
Chain of Thyrotropin receptor (Homo sapiens) (P16473 whole entry, looked up): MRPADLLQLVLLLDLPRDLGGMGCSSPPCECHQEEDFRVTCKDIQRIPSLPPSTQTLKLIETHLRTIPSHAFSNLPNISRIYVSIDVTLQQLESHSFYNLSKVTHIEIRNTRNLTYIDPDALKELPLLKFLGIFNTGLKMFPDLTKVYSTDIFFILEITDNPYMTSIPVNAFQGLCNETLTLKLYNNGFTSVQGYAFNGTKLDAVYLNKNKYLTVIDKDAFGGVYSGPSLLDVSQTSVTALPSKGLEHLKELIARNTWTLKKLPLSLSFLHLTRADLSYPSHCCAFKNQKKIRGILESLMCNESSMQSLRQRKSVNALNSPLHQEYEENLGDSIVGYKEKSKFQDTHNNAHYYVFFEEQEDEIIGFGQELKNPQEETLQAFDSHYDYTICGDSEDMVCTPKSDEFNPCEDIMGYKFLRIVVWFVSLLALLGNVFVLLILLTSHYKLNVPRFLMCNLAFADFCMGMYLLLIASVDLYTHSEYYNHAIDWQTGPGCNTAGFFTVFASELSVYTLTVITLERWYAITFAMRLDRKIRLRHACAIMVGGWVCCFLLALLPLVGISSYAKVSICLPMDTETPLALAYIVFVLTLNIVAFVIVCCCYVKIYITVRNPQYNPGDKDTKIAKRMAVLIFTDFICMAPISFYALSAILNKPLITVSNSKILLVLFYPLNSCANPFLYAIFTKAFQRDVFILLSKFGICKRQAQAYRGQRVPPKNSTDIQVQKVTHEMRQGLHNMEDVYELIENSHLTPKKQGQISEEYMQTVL
Chain of Progesterone receptor (Homo sapiens) (P06401 whole entry, looked up): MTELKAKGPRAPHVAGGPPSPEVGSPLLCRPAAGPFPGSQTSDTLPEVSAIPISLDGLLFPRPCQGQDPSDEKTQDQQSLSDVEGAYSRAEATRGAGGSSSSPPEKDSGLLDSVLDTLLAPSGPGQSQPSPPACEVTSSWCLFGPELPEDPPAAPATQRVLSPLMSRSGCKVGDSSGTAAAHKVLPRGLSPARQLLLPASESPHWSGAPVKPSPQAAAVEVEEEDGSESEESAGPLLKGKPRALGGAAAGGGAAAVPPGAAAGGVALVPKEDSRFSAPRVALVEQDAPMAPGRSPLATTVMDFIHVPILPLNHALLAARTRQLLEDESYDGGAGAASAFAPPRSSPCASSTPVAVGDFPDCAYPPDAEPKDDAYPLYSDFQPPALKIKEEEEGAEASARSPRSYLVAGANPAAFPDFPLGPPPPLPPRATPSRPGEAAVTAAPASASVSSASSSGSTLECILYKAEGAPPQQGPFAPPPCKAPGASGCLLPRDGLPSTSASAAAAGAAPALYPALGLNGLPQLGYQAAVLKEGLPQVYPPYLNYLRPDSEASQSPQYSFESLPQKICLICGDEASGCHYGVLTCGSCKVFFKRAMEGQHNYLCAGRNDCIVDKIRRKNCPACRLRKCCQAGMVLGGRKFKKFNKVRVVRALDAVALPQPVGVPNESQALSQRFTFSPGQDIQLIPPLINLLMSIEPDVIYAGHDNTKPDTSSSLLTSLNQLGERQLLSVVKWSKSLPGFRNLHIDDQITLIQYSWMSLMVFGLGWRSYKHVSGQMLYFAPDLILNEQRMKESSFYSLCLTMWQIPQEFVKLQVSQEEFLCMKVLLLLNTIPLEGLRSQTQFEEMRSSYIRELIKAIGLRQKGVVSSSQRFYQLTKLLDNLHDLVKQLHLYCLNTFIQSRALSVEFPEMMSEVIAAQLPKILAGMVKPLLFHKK
Chain of Thyrotropin-releasing hormone receptor (Homo sapiens) (P34981 whole entry, looked up): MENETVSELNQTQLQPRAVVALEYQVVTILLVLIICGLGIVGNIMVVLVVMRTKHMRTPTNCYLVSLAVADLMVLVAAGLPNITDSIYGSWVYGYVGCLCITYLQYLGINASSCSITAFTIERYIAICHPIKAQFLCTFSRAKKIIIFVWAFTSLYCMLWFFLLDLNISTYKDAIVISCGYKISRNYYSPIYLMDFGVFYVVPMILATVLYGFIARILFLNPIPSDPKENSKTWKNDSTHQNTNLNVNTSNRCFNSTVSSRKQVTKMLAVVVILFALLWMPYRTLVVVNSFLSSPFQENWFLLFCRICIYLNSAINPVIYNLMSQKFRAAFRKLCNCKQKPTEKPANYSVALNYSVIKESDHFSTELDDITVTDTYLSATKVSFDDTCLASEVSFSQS
Chain of Estrogen receptor beta (Homo sapiens) (Q92731 whole entry, looked up): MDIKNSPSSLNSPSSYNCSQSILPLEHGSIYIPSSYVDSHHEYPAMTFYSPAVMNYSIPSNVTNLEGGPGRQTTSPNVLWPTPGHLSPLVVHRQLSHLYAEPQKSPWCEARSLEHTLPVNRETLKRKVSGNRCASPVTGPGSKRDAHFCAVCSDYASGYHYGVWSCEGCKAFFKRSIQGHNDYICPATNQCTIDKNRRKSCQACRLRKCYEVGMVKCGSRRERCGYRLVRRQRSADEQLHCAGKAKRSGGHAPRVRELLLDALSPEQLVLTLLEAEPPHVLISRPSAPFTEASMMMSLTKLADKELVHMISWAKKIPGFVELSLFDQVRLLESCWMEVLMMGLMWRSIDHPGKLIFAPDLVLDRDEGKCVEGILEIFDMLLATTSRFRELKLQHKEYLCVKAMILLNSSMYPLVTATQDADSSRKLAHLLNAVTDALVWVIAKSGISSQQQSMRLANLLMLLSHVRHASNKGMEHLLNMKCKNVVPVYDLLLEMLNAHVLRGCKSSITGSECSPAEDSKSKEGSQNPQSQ

CCC1(CC)C(=O)C=CNC1=O
not listed: [19]
inactive: all other assays above

CCCCOC(C)=O
not listed: [2] | [19]
inactive: all other assays above

Clc1ccc(C(Cl)(Cl)Cl)cn1
not listed: [2] | [12] | [13]
inactive: all other assays above

C[C@H]1CCCC(=O)CCC/C=C/c2cc(O)cc(O)c2C(=O)O1
14.8 µM (active) and inactive: [1]
active: [6] 41.7 nM and 56.3 nM | [11] 5.02 µM
inactive: [4] | [19] | [5] | [14] | [15] | [16] | [17] | [18]
46.8 µM (active) and inactive: [3] | [9]

O=C(Cl)/C=C/C(=O)Cl
inactive: [1] | [2] | [3] | [4] | [19] | [5] | [6] | [14] | [15] | [16]

NC1(c2ccccc2)CCCCC1
not listed: [11] | [19]
inactive: all other assays above

Cc1ccc(S(=O)(=O)N[C@@H](CCCCN)C(=O)CCl)cc1
not listed: [13]
inactive: all other assays above

CCOC(=O)NC(C)(C)Cc1ccc(Cl)cc1
not listed: [2] | [8] | [9] | [17] | [18]
inactive: all other assays above

O=C(O)CBr
not listed: [6] | [14] | [19]
inactive: all other assays above

CCOC(=O)CC(SP(=S)(OC)OC)C(=O)OCC (stereo not drawn)
1.37 µM (active) and inactive: [10]
27.3 µM (active) and inactive: [19]
not listed: [2]
inactive: all other assays above

CCCCS(=O)(=O)Cl
not listed: [2] | [6] | [19]
inactive: all other assays above

CN1C(=O)COc2c(C(=O)NC3CN4CCC3CC4)cc(Cl)cc21 (stereo not drawn)
not listed: [2] | [9] | [12] | [19]
inactive: all other assays above
